# Reference: the supplement of paper PMC4166925
# ± gives the standard deviation of the averaged measurements. In all, about 33,000 sequences were measured (“E-score (dimensionless, -0.5 to 0.5)”: median about -0.049, highest 2% from about 0.37 on). For the sample, the highest values were picked, then their nearest neighbours and some sequences at random.
# Tested on: T1, PmTbr T-box DNA-binding domain (GST fusion)
# T1 sequence: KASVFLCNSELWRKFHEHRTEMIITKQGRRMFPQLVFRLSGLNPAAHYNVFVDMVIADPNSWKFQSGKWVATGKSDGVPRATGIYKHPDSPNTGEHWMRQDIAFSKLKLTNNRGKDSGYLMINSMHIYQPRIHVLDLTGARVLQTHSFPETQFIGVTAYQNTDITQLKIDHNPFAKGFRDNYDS
# Test: PBM E-score of 8-mer (E-score (dimensionless, -0.5 to 0.5)); Tbr is Tbrain of the sea star Patiria miniata (Pm) or the sea urchin Strongylocentrotus purpuratus (Sp); higher = stronger binding preference
# Settings: the construct has about 5 more residues each side
# Protocol: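 Universal protein-binding microarray (Agilent AMADID 016060, 60-bp probes with a 35-bp variable region) incubated with 200 nM GST-fused Patiria miniata Tbr T-box DNA-binding domain (residues 272-466) in PBS pH 7.5. Scored for every ungapped 8-mer (given with its reverse complement) by the Universal PBM Analysis Suite as E-score (modified Wilcoxon-Mann-Whitney enrichment, range -0.5 to 0.5; >0.45 counts as bound) and Z-score of median probe intensity. Two replicate arrays (datasets 1 and 2).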
# 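Further: 200 nM protein in PBS on universal arrays averaged over duplicate arrays.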
row,Sequence,PBM E-score of 8-mer
1,ATTAGCAC,0.417 ± 0.016
2,AGCACCCT,0.309 ± 0.031
3,ATAACACA,0.3597 ± 0.0034
4,TAACACAA,0.313 ± 0.0094
5,AAGCGCGC,0.106 ± 0.015
6,AGGTGCCG,0.439 ± 0.0092
7,AGAACATG,-0.102 ± 0.0022
8,CGTCAACA,0.311 ± 0.036
9,GGAACTCC,-0.22 ± 0.083
10,CGAAGCCG,0.155 ± 0.06
11,AGTGAGAT,0.287 ± 0.016
12,ACTCGCAG,0.0856 ± 0.036
13,AGGCGTGG,0.265 ± 0.016
14,TCGGTCCA,-0.365 ± 0.015
15,CCTCACAG,0.127 ± 0.049
16,AAACTCTT,-0.11 ± 0.032
17,CAACACCG,0.3 ± 0.013
18,CTTTTACA,0.169 ± 0.025
19,GATCGCAC,0.42 ± 0.018
20,GCACTAGC,0.0942 ± 0.018
21,GGCATGAA,-0.0787 ± 0.006
22,ATCACCAT,0.155 ± 0.014
23,TGGTGACA,0.409 ± 0.01
24,AAACGTTG,-0.22 ± 0.042
25,GCACCTTA,0.4187 ± 0.0021
26,AGTGAGGG,-0.0175 ± 0.1

row,Sequence,PBM E-score of 8-mer
1,CGTGTGCA,0.0443 ± 0.011
2,CGGGTGTC,0.4001 ± 0.002
3,ATTTCCCG,-0.133 ± 0.0071
4,CCAACACG,0.274 ± 0.0077
5,ACACCCTC,0.429 ± 0.0062
6,CCCGACAG,0.11 ± 0.0062
7,GTATGCCA,-0.0108 ± 0.032
8,ATAAGGTA,0.0248 ± 0.096
9,CGCTCGGC,-0.148 ± 0.02
10,AAGGTGGC,0.383 ± 0.021
11,AACCTACG,-0.21 ± 0.0028
12,ATTATCCG,-0.0296 ± 0.042
13,ACGTGACG,0.346 ± 0.0083
14,ACGGTGCT,0.164 ± 0.072
15,ATTCACGA,0.29 ± 0.0094
16,GGTGCCAC,0.398 ± 0.015
17,ATAAACGG,-0.131 ± 0.087
18,GACCTCGC,0.0974 ± 0.064
19,TCAAGAAA,-0.17 ± 0.11
20,GCACTTAC,0.178 ± 0.015
21,GAGGGTGC,0.389 ± 0.018
22,GTCAACAA,0.293 ± 0.013
23,ACCGACAC,0.391 ± 0.02
24,ACTTCACG,0.262 ± 0.038
25,ATAGAACC,-0.0785 ± 0.034
26,CATCACAC,0.4576 ± 0.0032

row,Sequence,PBM E-score of 8-mer
1,CATTTTGC,-0.00766 ± 0.017
2,TCTGTGAA,0.253 ± 0.0052
3,AAAGCGTG,0.2812 ± 0.0023
4,AATCACCT,0.311 ± 0.017
5,ATGCTATA,-0.182 ± 0.01
6,CGTTGACC,0.0227 ± 0.075
7,AGAAGTCC,0.0869 ± 0.022
8,CAGCACCA,0.0936 ± 0.032
9,TCGTGACA,0.358 ± 0.017
10,CGGTGTTA,0.37 ± 0.0083
11,ACACCTTG,0.481 ± 0.0055
12,CACTAAGA,0.0202 ± 0.013
13,AGCGTGAA,0.381 ± 0.004
14,ATATACGG,-0.038 ± 0.039
15,ATGAGGTC,-0.00428 ± 0.033
16,CTTGCTCA,0.0359 ± 0.0032
17,ACACATCC,0.3871 ± 0.0015
18,ATTAGAAC,-0.161 ± 0.0031
19,GATGTTGC,-0.0903 ± 0.014
20,TGTGTCAA,0.372 ± 0.014
21,CTTAACAA,0.201 ± 0.041
22,CGCTTGAG,-0.0499 ± 0.011
23,CATTCACC,-0.0785 ± 0.054
24,GGGTTGAA,-0.0332 ± 0.073
25,ACTCACAG,0.314 ± 0.043
26,AGGTGACA,0.4826 ± 0.00079

row,Sequence,PBM E-score of 8-mer
1,ATCGCACG,0.34 ± 0.023
2,GCGTGTTA,0.336 ± 0.036
3,ATTGGCAG,0.0761 ± 0.012
4,CGTGCTAA,0.378 ± 0.021
5,GCGACACC,0.462 ± 0.011
6,CTCATTGC,-0.166 ± 0.087
7,CGCTTTGC,-0.129 ± 0.036
8,GCGGTGCC,0.0932 ± 0.011
9,AGTCAAAG,-0.132 ± 0.081
10,CGCACAGA,-0.108 ± 0.087
11,TCGATTCA,0.0262 ± 0.015
12,ACGAAGTG,0.291 ± 0.018
13,AAGGTGTA,0.404 ± 0.026
14,CGTGACAA,0.407 ± 0.025
15,GCTGACAA,0.2795 ± 0.00061
16,ATGTGTCA,0.4653 ± 0.0037
17,ACGTGACT,0.0526 ± 0.086
18,AACCTGTC,0.30927 ± 0.00016
19,AATACTCT,-0.111 ± 0.064
20,CCCCAGAG,-0.096 ± 0.018
21,CGGGCAGC,-0.0554 ± 0.0018
22,AAACACCT,0.4565 ± 0.0016
23,CGCACATC,0.298 ± 0.055
24,CCTACCAG,0.00153 ± 0.031
25,GATAGCAA,0.202 ± 0.052
26,CCACGTAC,0.0376 ± 0.016

row,Sequence,PBM E-score of 8-mer
1,TCGCTAAA,0.163 ± 0.043
2,ACACCTTC,0.479 ± 0.00068
3,CGCACCTA,0.422 ± 0.0048
4,TCGCACCA,0.44 ± 0.0079
5,AGTCACAC,0.462 ± 0.0029
6,GGGTATTA,-0.139 ± 0.091
7,AGCGACAC,0.317 ± 0.054
8,ACAGCCTC,-0.206 ± 0.14
9,AGGTGTTC,0.4091 ± 0.0032
10,GAACACTA,0.051 ± 0.077
11,ACCACGCG,0.1217 ± 0.0011
12,CGTGAACA,0.321 ± 0.021
13,AGCGCGTG,0.27 ± 0.025
14,ATGACCAG,-0.119 ± 0.011
15,CGAGCAAA,-0.0522 ± 0.042
16,GCTACGAC,0.00882 ± 0.05
17,ACCACCAA,0.0394 ± 0.048
18,CCTAAGTC,-0.0839 ± 0.0091
19,GTGCCAAA,0.421 ± 0.017
20,TGCGTGAA,0.3679 ± 0.0033
21,GCACCTGA,0.391 ± 0.024
22,ACACCCCT,0.4 ± 0.027
23,GCTGGCAC,0.234 ± 0.064
24,AGCTGCCA,0.18 ± 0.026
25,AGAACACT,0.133 ± 0.04
26,AGATGTCC,-0.322 ± 0.016

row,Sequence,PBM E-score of 8-mer
1,GTTCGCGA,0.338 ± 0.019
2,TCTTGCCA,0.0678 ± 0.023
3,AAGAGGTG,0.4261 ± 0.00096
4,ATAACGCC,0.237 ± 0.023
5,CGATTGCC,-0.0231 ± 0.013
6,TAAGTGGA,-0.141 ± 0.0053
7,ATGTGTCG,0.402 ± 0.0094
8,GCTTGTCA,0.0851 ± 0.047
9,AACACCGA,0.234 ± 0.034
10,ACGCGACG,0.237 ± 0.016
11,CGCGTTGC,0.211 ± 0.017
12,GACACCAA,0.345 ± 0.0047
13,TGGTGCAA,0.192 ± 0.012
14,GCGTGCCA,0.163 ± 0.015
15,GGGGTGTA,0.175 ± 0.0049
16,AGCGTGAC,0.3524 ± 0.0023
17,CGGCCCTA,-0.249 ± 0.019
18,ACAGGTCC,0.0798 ± 0.068
19,ACCACCTC,0.341 ± 0.027
20,AAATTAGC,0.24 ± 0.01
21,ACCTGGCA,0.288 ± 0.011
22,GGGGTGAC,0.3431 ± 0.0017
23,GGCTAGAC,-0.231 ± 0.029
24,AAGCGTGT,0.235 ± 0.017
25,ACTGTCAA,0.162 ± 0.028
26,AATCACAA,0.199 ± 0.0027

row,Sequence,PBM E-score of 8-mer
1,AGGGGAGG,-0.223 ± 0.07
2,GCTGACAC,0.398 ± 0.013
3,ATATAGCG,0.0197 ± 0.053
4,AGACCTAC,-0.292 ± 0.035
5,AGAAAGCC,-0.195 ± 0.021
6,ATGTCGGA,-0.0551 ± 0.054
7,CTGCCACC,0.265 ± 0.036
8,CAGACCCA,-0.0557 ± 0.00088
9,ACACCCTA,0.383 ± 0.018
10,AGTGATAA,0.317 ± 0.052
11,AACACTCG,0.237 ± 0.037
12,ACCAACTA,-0.0247 ± 0.12
13,CCCAAAAC,0.0141 ± 0.0023
14,CGTGAAAA,0.338 ± 0.026
15,GGTGCGGA,0.405 ± 0.015
16,ATTCGCAG,0.297 ± 0.024
17,GTTAAGCA,0.0703 ± 0.02
18,CCCCTCGG,-0.194 ± 0.016
19,ACTGCGAT,0.107 ± 0.048
20,ATGTGATA,0.298 ± 0.048
21,CCCAAGCC,-0.228 ± 0.037
22,ATACCTGC,0.0129 ± 0.047
23,AAAGGTAT,-0.0701 ± 0.061
24,CCCCTTCG,-0.126 ± 0.029
25,ACCACCCT,0.0583 ± 0.021
26,CCGTGCTA,0.263 ± 0.0013

row,Sequence,PBM E-score of 8-mer
1,CCTGTTAA,0.185 ± 0.023
2,ACATGGTG,0.243 ± 0.0055
3,CTGCTAAA,0.21 ± 0.071
4,ATCACATC,0.195 ± 0.058
5,CAAGTGTG,0.433 ± 0.0066
6,GACGCGTA,0.0611 ± 0.022
7,GTGTTATA,0.426 ± 0.013
8,GACCTCGA,-0.0343 ± 0.13
9,ATGTGTTA,0.446 ± 0.0057
10,ATGTGCCG,0.0963 ± 0.036
11,AAGAGCGT,-0.119 ± 0.04
12,ACAGATAC,-0.0952 ± 0.059
13,GGGCCAAA,-0.228 ± 0.029
14,CTGTTCAC,0.263 ± 0.012
15,AAAAGGTT,-0.0316 ± 0.041
16,GCTTGCCC,-0.245 ± 0.0072
17,ACCTCACA,0.423 ± 0.0099
18,AATCGCGT,0.169 ± 0.035
19,GGCGACAA,0.3812 ± 0.0024
20,GCTGTTCA,0.0254 ± 0.024
21,AGGAGGTC,-0.247 ± 0.02
22,GAAGGACA,-0.0775 ± 0.028
23,GAGTGTTA,0.385 ± 0.012
24,AGTAGAGC,0.00365 ± 0.047
25,CCTTCCAC,0.0992 ± 0.017
26,GGTGATAA,0.413 ± 0.018

row,Sequence,PBM E-score of 8-mer
1,ATCGACAG,0.236 ± 0.032
2,AACCTCTA,-0.151 ± 0.025
3,AACCTAGG,-0.0117 ± 0.074
4,ACTTCTCC,-0.0311 ± 0.0014
5,GGAGGTGA,0.4036 ± 0.0026
6,CCTACCCC,-0.152 ± 0.039
7,CTGTCGCA,0.224 ± 0.064
8,ACACATTG,0.39 ± 0.017
9,CGTGTTTA,0.0204 ± 0.033
10,CAACGTCA,0.0459 ± 0.035
11,CACTTGCG,0.376 ± 0.019
12,CTAGTCAC,0.0813 ± 0.05
13,CTTGACCC,-0.326 ± 0.035
14,CATGTCAA,-0.00945 ± 0.065
15,CGAGGCCC,-0.297 ± 0.064
16,CACACTCG,0.408 ± 0.011
17,ACACCCCA,0.382 ± 0.015
18,ACGACACC,0.421 ± 0.018
19,CTGTCATA,0.151 ± 0.011
